Consider ten compounds from ChEMBL document CHEMBL2218924, “A broad activity screen in support of a chemogenomic map for kinase signalling research and drug discovery” (Biochem J, 2013).

As a reminder, the residual activity is the signal under treatment as a percentage of the control signal.

Assay [1] addresses T1, Ephrin type-B receptor 1 (Homo sapiens) (UniProt P54762).
T1 sequence (whole entry): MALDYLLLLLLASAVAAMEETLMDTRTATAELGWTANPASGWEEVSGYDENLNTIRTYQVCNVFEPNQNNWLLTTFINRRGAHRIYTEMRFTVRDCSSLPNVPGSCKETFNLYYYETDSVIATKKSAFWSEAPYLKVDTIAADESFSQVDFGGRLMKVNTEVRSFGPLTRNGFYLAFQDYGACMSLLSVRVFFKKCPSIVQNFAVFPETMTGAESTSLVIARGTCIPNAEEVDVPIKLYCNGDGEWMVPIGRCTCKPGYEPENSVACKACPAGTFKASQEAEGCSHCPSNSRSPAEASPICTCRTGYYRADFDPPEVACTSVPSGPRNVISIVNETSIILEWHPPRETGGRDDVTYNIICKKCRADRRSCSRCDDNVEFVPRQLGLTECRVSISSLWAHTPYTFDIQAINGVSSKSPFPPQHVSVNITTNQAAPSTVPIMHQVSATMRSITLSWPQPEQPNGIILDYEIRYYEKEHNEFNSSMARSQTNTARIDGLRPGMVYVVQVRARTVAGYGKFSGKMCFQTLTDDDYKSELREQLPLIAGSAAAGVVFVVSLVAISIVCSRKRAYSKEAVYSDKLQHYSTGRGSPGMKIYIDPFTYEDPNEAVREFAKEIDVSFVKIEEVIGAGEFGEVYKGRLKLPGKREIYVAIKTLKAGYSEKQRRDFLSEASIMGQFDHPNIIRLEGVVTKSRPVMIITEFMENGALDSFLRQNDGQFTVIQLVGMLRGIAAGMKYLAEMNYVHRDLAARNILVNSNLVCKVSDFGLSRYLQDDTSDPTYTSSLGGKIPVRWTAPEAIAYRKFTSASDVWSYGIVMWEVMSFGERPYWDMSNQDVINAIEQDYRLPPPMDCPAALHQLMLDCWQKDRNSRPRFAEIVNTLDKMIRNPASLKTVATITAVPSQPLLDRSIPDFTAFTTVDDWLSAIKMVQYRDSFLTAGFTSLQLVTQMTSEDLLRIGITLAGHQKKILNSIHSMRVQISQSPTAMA
To be noted: at 10 µM.

Assay [2] deals with T2, Ephrin type-B receptor 2 (Homo sapiens) (UniProt P29323).
T2 sequence (whole entry): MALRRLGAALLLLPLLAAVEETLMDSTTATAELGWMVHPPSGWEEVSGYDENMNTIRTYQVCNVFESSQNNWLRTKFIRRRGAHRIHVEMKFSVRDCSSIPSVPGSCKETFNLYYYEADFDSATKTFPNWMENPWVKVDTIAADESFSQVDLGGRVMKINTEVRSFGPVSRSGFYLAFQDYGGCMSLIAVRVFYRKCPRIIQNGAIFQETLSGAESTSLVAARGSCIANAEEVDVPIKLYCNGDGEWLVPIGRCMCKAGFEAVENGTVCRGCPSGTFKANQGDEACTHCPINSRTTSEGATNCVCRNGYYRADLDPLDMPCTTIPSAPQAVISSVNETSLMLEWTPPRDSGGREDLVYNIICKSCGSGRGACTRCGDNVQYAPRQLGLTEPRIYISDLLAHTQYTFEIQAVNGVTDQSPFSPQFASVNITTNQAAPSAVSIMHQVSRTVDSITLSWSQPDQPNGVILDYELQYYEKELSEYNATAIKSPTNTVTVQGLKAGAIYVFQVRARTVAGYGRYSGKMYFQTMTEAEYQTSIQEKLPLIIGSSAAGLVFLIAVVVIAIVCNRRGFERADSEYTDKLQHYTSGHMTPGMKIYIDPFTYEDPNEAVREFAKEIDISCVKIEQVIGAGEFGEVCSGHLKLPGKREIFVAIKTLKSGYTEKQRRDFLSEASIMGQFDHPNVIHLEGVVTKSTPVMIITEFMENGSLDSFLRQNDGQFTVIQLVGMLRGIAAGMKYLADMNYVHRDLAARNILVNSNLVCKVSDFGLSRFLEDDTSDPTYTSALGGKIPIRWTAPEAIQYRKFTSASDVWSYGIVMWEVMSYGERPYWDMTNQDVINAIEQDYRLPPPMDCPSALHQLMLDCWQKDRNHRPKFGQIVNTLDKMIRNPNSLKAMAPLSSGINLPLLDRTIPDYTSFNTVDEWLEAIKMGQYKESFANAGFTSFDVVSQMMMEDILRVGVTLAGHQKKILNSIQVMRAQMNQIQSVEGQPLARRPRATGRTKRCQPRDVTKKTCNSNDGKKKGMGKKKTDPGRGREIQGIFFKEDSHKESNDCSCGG
The following applies: at 1 µM.

Assay [3] has as its target T2, Ephrin type-B receptor 2 (Homo sapiens). To be noted: at 10 µM.
Assay [4] concerns the target T3, Ephrin type-B receptor 3 (Homo sapiens) (UniProt P54753).
T3 sequence (whole entry): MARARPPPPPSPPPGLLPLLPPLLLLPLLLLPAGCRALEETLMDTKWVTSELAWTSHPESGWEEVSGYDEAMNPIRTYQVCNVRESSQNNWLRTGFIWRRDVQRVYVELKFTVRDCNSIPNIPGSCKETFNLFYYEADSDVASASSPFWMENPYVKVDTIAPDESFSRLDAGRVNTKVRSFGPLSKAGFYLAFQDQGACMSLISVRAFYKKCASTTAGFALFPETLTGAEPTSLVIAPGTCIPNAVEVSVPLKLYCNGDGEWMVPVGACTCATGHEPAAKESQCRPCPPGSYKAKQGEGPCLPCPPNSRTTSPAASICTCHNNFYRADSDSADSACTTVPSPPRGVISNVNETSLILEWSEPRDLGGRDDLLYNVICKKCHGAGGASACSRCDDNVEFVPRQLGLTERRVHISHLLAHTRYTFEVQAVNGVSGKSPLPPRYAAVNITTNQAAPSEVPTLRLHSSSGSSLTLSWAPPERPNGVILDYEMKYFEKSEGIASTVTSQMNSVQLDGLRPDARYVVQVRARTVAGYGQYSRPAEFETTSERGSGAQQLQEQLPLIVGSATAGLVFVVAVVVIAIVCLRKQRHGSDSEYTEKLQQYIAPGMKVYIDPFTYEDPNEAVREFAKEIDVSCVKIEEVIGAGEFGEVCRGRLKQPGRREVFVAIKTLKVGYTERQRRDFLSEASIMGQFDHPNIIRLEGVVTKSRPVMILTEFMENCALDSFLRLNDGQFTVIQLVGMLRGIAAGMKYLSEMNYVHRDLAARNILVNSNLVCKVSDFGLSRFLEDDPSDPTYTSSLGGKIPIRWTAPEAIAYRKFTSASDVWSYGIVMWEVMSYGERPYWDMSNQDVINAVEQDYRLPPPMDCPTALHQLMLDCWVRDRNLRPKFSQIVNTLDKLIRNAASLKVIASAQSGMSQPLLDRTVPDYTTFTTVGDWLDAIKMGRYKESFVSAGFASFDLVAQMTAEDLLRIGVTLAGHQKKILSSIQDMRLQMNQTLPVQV
The following applies: at 1 µM.

The target in assay [5] is T3, Ephrin type-B receptor 3 (Homo sapiens). The following applies: at 10 µM.
In assay [6] the target is T4, Ephrin type-B receptor 4 (Homo sapiens) (UniProt P54760).
T4 sequence (whole entry): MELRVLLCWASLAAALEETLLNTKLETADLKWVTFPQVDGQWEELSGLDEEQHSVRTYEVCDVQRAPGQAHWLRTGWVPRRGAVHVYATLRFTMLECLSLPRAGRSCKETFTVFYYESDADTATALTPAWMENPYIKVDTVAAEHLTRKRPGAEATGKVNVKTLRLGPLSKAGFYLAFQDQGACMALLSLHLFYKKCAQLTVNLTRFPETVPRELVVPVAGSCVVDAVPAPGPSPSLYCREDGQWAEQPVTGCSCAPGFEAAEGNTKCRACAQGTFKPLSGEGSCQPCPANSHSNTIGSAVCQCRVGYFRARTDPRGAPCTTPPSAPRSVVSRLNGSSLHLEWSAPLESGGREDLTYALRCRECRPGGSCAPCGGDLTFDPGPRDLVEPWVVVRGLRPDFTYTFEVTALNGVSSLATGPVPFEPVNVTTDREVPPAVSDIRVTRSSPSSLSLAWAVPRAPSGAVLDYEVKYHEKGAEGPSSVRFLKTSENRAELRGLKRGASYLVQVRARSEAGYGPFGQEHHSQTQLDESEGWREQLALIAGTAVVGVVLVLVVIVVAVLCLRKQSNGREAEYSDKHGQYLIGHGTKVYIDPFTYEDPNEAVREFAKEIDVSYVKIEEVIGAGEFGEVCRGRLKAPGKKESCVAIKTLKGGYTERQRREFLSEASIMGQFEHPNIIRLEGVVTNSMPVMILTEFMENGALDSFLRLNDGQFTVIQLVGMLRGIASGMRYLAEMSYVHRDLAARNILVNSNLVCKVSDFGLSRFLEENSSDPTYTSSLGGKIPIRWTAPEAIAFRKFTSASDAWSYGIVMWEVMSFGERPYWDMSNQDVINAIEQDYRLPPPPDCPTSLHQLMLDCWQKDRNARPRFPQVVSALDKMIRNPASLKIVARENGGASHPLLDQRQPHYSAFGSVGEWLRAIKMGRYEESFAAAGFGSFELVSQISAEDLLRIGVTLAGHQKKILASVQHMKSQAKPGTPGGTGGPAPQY
The following applies: at 1 µM.

Assay [7] concerns the target T4, Ephrin type-B receptor 4 (Homo sapiens). The following applies: at 10 µM.
For assay [8], the target named is Receptor tyrosine-protein kinase erbB-4 (Homo sapiens) (UniProt Q15303). The following applies: at 1 µM.
Receptor tyrosine-protein kinase erbB-4 (Homo sapiens), sequence (Q15303 whole entry): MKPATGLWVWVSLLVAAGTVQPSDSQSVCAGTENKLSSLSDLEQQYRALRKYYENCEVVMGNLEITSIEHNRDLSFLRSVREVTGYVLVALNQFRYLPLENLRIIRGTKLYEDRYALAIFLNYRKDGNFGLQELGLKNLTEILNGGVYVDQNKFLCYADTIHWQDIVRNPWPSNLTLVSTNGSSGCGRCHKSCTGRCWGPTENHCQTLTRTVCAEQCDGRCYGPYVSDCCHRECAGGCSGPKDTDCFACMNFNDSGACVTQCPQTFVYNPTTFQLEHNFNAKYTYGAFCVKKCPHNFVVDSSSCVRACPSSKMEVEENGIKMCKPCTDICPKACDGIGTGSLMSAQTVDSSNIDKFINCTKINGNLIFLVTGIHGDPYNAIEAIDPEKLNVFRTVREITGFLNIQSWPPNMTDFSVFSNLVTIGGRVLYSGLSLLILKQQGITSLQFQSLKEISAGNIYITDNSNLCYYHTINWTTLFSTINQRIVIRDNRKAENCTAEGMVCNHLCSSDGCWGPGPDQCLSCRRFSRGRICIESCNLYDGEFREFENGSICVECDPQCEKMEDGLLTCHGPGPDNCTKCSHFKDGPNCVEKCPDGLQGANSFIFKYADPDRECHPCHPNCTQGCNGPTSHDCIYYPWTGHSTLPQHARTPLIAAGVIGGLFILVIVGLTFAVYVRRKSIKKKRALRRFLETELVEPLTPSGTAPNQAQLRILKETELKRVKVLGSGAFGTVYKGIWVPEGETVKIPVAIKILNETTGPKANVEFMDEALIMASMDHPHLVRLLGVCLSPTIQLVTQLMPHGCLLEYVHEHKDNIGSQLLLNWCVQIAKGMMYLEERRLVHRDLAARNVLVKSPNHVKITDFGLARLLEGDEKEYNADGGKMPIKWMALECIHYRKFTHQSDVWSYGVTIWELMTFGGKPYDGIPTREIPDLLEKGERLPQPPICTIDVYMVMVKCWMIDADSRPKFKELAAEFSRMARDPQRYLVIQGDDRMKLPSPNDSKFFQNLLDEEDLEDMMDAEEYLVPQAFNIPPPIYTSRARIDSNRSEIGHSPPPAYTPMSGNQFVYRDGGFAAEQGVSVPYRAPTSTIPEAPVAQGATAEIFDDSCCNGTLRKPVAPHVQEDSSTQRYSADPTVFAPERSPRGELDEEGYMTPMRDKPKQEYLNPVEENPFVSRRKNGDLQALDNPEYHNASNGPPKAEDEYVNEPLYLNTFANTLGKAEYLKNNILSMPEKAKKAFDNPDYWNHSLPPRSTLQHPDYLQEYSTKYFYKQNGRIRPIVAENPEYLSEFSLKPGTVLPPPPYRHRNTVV
The target is the same in assay [9]. The following applies: at 10 µM.
The target of assay [10] is Focal adhesion kinase 1 (Homo sapiens) (UniProt Q05397). To be noted: at 1 µM.
Focal adhesion kinase 1 (Homo sapiens), sequence (Q05397 2-1052 limits assumed): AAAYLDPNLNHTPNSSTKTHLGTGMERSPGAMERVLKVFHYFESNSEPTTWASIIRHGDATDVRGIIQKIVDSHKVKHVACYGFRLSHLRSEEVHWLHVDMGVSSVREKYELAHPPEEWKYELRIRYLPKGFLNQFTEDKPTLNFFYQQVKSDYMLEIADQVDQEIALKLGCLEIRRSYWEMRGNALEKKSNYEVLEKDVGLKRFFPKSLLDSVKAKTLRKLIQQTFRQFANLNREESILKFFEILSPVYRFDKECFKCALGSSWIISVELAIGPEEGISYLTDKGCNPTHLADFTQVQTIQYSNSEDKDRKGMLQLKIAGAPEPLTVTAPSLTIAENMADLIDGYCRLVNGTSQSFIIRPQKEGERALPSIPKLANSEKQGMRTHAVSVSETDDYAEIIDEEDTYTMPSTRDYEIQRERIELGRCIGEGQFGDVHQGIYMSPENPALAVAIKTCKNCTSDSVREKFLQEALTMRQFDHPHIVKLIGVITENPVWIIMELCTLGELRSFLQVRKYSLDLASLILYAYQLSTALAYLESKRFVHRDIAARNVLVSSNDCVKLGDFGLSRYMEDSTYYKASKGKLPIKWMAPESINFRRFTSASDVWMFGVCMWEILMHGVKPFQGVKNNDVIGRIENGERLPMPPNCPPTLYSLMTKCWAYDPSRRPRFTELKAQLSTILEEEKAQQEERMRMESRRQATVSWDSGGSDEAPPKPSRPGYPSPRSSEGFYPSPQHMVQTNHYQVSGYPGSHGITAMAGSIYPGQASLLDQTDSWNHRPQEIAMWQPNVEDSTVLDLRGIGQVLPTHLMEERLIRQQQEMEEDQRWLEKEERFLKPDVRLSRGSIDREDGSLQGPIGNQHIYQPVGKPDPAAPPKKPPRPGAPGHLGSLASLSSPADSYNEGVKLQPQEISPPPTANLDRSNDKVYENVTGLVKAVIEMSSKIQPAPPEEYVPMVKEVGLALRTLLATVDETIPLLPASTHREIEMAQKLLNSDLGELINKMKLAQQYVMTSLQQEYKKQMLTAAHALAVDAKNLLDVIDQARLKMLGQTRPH

As for `O=C1NC(=O)/C(=C/c2ccc3c(c2)OC(F)(F)O3)S1`, the residual activity is 106% in [1]; 108% in assay [2]; 110% in [3]; 125% (inactive) in assay [4]; 109% in assay [5]; 118% in [6]. Besides, the residual activity in assay [7] was 121%; in assay [8], 98%; in [9], 101%; in assay [10], 112%.

For `CN(C)CCCn1cc(C2=C(c3c[nH]c4ccccc34)C(=O)NC2=O)c2ccccc21`, the residual activity in assay [1] is 59%; in assay [2] it was 119%; in assay [3] it was 113%; in assay [4] it was 108% (inactive); in [5], 110%; in assay [6] it was 124%. The residual activity in assay [7] was determined as 118%; in [8], 113%; in assay [9], 86%; in [10], 133%.

Consider `O=C(Nc1cccc(Nc2cc(Nc3cccc(C(F)(F)F)c3)ncn2)c1)C1CC1`, for which the residual activity in [1] is 69%; in [2], 101%; in assay [3], 99%; in [4], 90% (inactive); in [5], 100%; in [6], 97%. In addition, the residual activity in [7] was 82%; in assay [8] it was 71%; in [9] it was 88%; in [10] it was 130%.

Regarding `CCN(CC)C(=O)c1ccc(Nc2nc(OCC3CCCCC3)c3nc[nH]c3n2)cc1`, the residual activity in assay [1] was 4%; in assay [2], 103%; in [3], 32%; in assay [4], 102% (inactive); in assay [5], 52%; in [6] it was 72%. Besides, the residual activity is 12% in assay [7], 74% in [8], 34% in assay [9] and 72% in assay [10].

Consider `c1ccc2c(-c3ccncc3)c[nH]c2c1`, for which the residual activity in assay [1] was 110%; in [2], 108%; in assay [3], 111%; in assay [4] it was 106% (inactive); in assay [5] it was 112%; in assay [6] it was 111%. Also, the residual activity in [7] is 108%; in assay [8], 88%.

In the case of `Cn1cnc2cc3c(Nc4cccc(Br)c4)ncnc3cc21`, the residual activity in assay [1] was 42%; in assay [2] it was 77%; in assay [3] it was 5%; in assay [4] it was 110% (inactive); in assay [5] it was 123%; in assay [6] it was 31%. Moreover, the residual activity in [7] was 4%; in assay [8], 72%; in assay [9], 75%; in assay [10], 82%.

`Oc1ccc(-c2nc(-c3ccc(F)cc3)c(-c3ccncc3)[nH]2)cc1`: the residual activity in [1] is 53%; in [2], 94%; in assay [3], 43%; in assay [4] it was 95% (inactive); in [5] it was 117%; in assay [6], 103%. Further, the residual activity in [7] was determined as 41%; in assay [8], 114%; in assay [9], 72%; in [10], 117%.

On to `O=C1Nc2ccc(Br)cc2/C1=C\c1cc2c([nH]1)CCCC2`, for which the residual activity in [1] is 107%; in assay [2], 111%; in [3], 115%; in assay [4], 114% (inactive); in [5], 117%; in assay [6] it was 118%. The residual activity in [7] stood at 132%; in [8], 109%; in [9], 106%; in assay [10], 78%.

Take `O=Nc1c(-c2c(O)[nH]c3ccccc23)[nH]c2ccccc12`: the residual activity in [1] is 13%; in assay [2], 91%; in assay [3], 13%; in assay [4] it was 105% (inactive); in assay [5], 103%; in assay [6], 67%. Further, the residual activity in assay [7] turned out to be 13%; in assay [8], 107%; in assay [9], 99%; in [10], 39%.

`Nc1ccc2ncnc(NCCc3ccc(Oc4ccccc4)cc3)c2c1`: the residual activity in assay [1] was 96%; in assay [2], 111%; in [3], 93%; in [4], 105% (inactive); in [5] it was 98%; in assay [6], 96%. The residual activity was 98% in [7], 33% in assay [8], 2% in assay [9] and 106% in assay [10].
